Data: paper PMC4552634, “A New Set of Chemical Starting Points with Plasmodium falciparum Transmission-Blocking Potential for Antimalarial Drug Discovery” (PLoS ONE, 2015)
About 3,200 (25%) of roughly 13,000 compounds showed an effect of 50% or more. Some of the results follow.

What follows are compounds tested on P. falciparum stage V gametocytes. Conditions: 48 h, 5 µM; inhibitor.
Design: BacTiter-Glo ATP luminescence viability of purified stage V gametocytes in 384-well plates, per cent inhibition versus DMSO

| SMILES | % Inhibition [%] |
| --- | --- |
| Clc1ccc(CNc2nc(NCCc3cnc[nH]3)nc(Nc3ccc4c(c3)OCO4)n2)cc1 [TCMDC-139740] | 19.01 |
| Cc1cc(NCCc2ccccc2)nc(/N=C(\N)Nc2ccccc2Cl)n1 [TCMDC-138370] | 92.38 |
| Clc1ccc2c(NCc3ccccc3)ccnc2c1 [TCMDC-125506] | -30.27 |
| Cc1cc(NC(=O)Nc2ccc3ccn(C)c3c2)c2ccccc2n1 [TCMDC-140057] | 10.89 |
| Cc1[nH]c(C)c(-c2ccc(S(=O)(=O)c3ccc(Cl)cc3)cc2)c(=O)c1Cl [TCMDC-137412] | 67.97 |
| Cc1c(CC(=O)NCCC2CCN(CCCCCNC(=O)/C=C/c3ccc(Cl)c(Cl)c3)CC2)sc2ccc(Cl)cc12 [TCMDC-140008] | 19.89 |
| Fc1cccc(Nc2nc(NCc3ccc(OCc4ccccc4)cc3)nc(Nc3cccc(F)c3)n2)c1 [TCMDC-135137] | 60.27 |
| Cc1cc(C2CCN(CCCCNC(=O)c3ccc(NC(=O)c4ccc(Cl)cc4)cc3)CC2)c(C)cc1OCc1ccccn1 [TCMDC-138306] | 24.78 |
| Cc1nc2ccc3ccc(CNc4ccc(C(=O)N[C@@H](CCC(=O)O)C(=O)O)cc4)cc3c2c(=O)[nH]1 [TCMDC-137629] | 7.462 |
| COc1cc2nc(Nc3ccc4c(cnn4Cc4ccccc4)c3)nc(Nc3ccc4c(cnn4Cc4ccccc4)c3)c2cc1OC [TCMDC-138020] | 106.8 |
| CC(C)CC(NC(=O)c1cc2ccccc2s1)C(=O)N1CCCCCC1c1ccc(C(C)(C)C)cc1 (stereo not shown) [TCMDC-136337] | 63.43 |
| Fc1ccc(NC(=S)NN=Cc2ccccn2)cc1 [TCMDC-125521] | 108.6 |
| Cc1ccccc1CNc1noc(-c2sccc2Br)n1 [TCMDC-134183] | -16.29 |
| O=c1cc(NCc2ccccc2NCc2ccc(Cl)c(Cl)c2)[nH]c2ccccc12 [TCMDC-139499] | -0.9265 |
| CN1CC=C(c2c[nH]c3ccc(-c4ccccc4)cc23)CC1 [TCMDC-138962] | -5.151 |
| CC1CC(NCCCNc2cc(=O)c3ccccc3[nH]2)c2c1cc(Cl)c(Cl)c2Cl (stereo not shown) [TCMDC-139480] | -50.98 |
| NC(=O)c1cccc(CNCc2ccc(-c3cccc(-c4nc5ccccc5[nH]4)c3)cc2)c1.O=C(O)C(F)(F)F [TCMDC-132570] | 70.11 |
| N#Cc1cccc(Nc2ncc3c(-c4cccc(NC(=O)Cc5cccc(Cl)c5)c4)c[nH]c3n2)c1 [TCMDC-134682] | 19.68 |
| O=C(Nc1cc(C(F)(F)F)cc(C(F)(F)F)c1)N1CCC(CCN2CCC(c3c[nH]c4ccccc34)CC2)CC1 [TCMDC-140189] | 108.5 |
| CCCC(=O)Nc1ccc(Nc2nc(C)cc(N3CCCC3)n2)cc1 [TCMDC-124718] | -11.42 |
| Cc1cccc2[nH]c(-c3cccc(-c4ccc(CN5CCCC5CN)cc4)c3)nc12 (stereo not shown) [TCMDC-132991] | 36.61 |
| COc1cc(NC(=O)c2sc(-c3ccc(Cl)cc3)cc2Cl)ccc1OCCN1CCCC1 [TCMDC-135556] | -58.99 |

| SMILES | % Inhibition [%] |
| --- | --- |
| Cc1cc(N[C@@H](CC(C)C)C(=O)NCc2cccc(F)c2)nc(NCCc2ccc(F)cc2)n1 [TCMDC-134792] | 53.15 |
| CCN(CC)CCN(Cc1ccc(-c2ccc(C(F)(F)F)cc2)cc1)C(=O)Cn1cc(Cc2cnn(C)c2)c(=O)nc1/C=C/c1cccc(F)c1F [TCMDC-140964] | 99.53 |
| COc1cc(Cc2cnc(N)nc2N)cc(OCCCc2cc(OCc3ccccc3)no2)c1OC [TCMDC-138084] | 0.05649 |
| COc1ccc(S(=O)(=O)N(c2cc(Br)cc3c2OCC3)S(=O)(=O)c2ccc(OC)c(N3CCN(C)CC3)c2)cc1N1CCN(C)CC1 [TCMDC-139809] | 54.84 |
| COc1ccc2nc3cc(Cl)ccc3c(NCCCO)c2c1 [TCMDC-124144] | 20.12 |
| COc1ccccc1N(C)CCNc1cc(C)nc(Nc2ccc(C)cc2)n1 [TCMDC-133456] | -44.09 |
| N#Cc1ccc2c(c1)CCN(CCC1CCC(NC(=O)/C=C/c3cccc4cc[nH]c34)CC1)CC2 (stereo not shown) [TCMDC-139671] | -14.99 |
| COc1ccc(OC)c(C(O)CNC(C)C)c1 (stereo not drawn) [TCMDC-124281] | 22.77 |
| COCCN1CCN(Cc2ccc(-c3ccc(-c4nc5c(C)cccc5[nH]4)s3)cc2)CC1 [TCMDC-133021] | 2.979 |
| C[C@H](Cc1ccc(OCCCCCCOc2ccc(C[C@@H](C)NC(=O)[C@H](O)c3cccc(Cl)c3)cc2)cc1)NC[C@H](O)c1cccc(Cl)c1 [TCMDC-131571] | -3.505 |
| COc1ccc2ncc(Cl)c(CCN3CCC(NCc4ccc5c(n4)NC(=O)CS5)CC3)c2c1 [TCMDC-141807] | -3.776 |
| CC(C)C[C@H](NC(=O)c1ccc(OCCN2CCOCC2)cc1)C(=O)N[C@H](/C=N/N1CC(=O)NC1=O)CCc1ccccc1 [TCMDC-136155] | 17.61 |
| Cc1[nH]c(C)c(-c2ccc(CCc3ccc(C(F)(F)F)cc3)nc2)c(=O)c1Cl [TCMDC-136051] | 71.49 |
| COc1ccccc1CNCC(O)c1cc(C(F)(F)F)ccc1C(F)(F)F (stereo not shown) [TCMDC-140376] | 33.11 |
| CC(C)CNC(=O)c1cncc(-c2ccc(CNC3Cc4ccccc4C3)cc2)c1 [TCMDC-134241] | -1.576 |
| O=C(Nc1nc2cc(S(=O)(=O)NCCc3cccc(F)c3)ccc2n1CCCn1ccnc1)c1ccc(Cl)cc1 [TCMDC-141623] | -29.17 |
| O=C(Nc1ccc(Cl)cc1)Nc1ccc2nonc2c1 [TCMDC-124586] | -84.09 |
| O=C(Nc1ccc(Cl)c(Cl)c1)Nc1ccc2nccc(N3CCNCC3)c2c1 [TCMDC-139452] | -0.1389 |
| CS(=O)(=O)NCCCNCc1cccc(-c2cccc(-c3nc4ccc(F)cc4[nH]3)c2)c1 [TCMDC-133075] | -24.93 |
| O=c1cc(NCCCNCc2cccc(OC(F)(F)C(F)F)c2)[nH]c2ccccc12 [TCMDC-139419] | -24.87 |
| CCCCCCNc1cc(C)nc(/N=C(\N)Nc2cccc(C(F)(F)F)c2)n1 [TCMDC-138510] | 79.07 |
